# Screening data deposited in PubChem BioAssay by Broad Institute.
# This excerpt belongs to a sample that is enriched for hits.
# Tgondii IFNg: inhibitors of Toxoplasma gondii growth with IFN-gamma | Toxoplasma gondii growth in IFN-gamma-treated host cells; active compounds read low | activity change, negative = inhibition, % (test concentration not listed) | 69,000 tested, 3.8% active; in the data active = activity change below about -70%, passing the limit was not always enough;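 also: host cells are HeLa cells infected with Toxoplasma gondii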
# * marks the source's active call; other numbers are inactive results; i = inactive; ! = a repeat was not active.
SMILES,Tgondii IFNg
c1csc(-c2cc(N3CCOCC3)c3ccccc3n2)c1,-17
CS(=O)(=O)N(CCCC(=O)NCc1ccco1)c1cc(Cl)ccc1Cl,99
COCC1(C(=O)Nc2cccc(NC(=O)c3ccccc3OC)c2)CCC1,-2
Cc1oc(-c2ccc(C(=O)NCc3cccc(F)c3)cc2)nc1CN1CCc2ccccc21,-43
FC(F)(F)c1oc(-c2ccccc2Cl)cc1-c1nc(-c2cccs2)no1,-4
COc1ccc([C@@H]2C[C@H](NC(C)=O)C[C@H](CC(C)C)O2)c(OC)c1OC,-1
CCC1CN(C(=O)c2ccc(-c3ccncc3)nc2)CCN1C(C)C (configuration not stated),1
CCOC(=O)c1csc(-c2snnc2C)n1,-16
O=C(CCC(=O)NC1CCCCCCC1)NCC(O)c1ccccc1 (configuration not stated),38
CC(/C=C1\SC(=O)N(CCCC(=O)O)C1=O)=C\c1ccccc1,-82*
O=C(CSc1nnc(CNc2ccc(F)cc2)o1)N1CCc2ccccc2C1,-81*
CCn1ccc2cc(S(=O)(=O)N3CCCC(C(=O)N4CCN(c5ccccn5)CC4)C3)ccc21 (configuration not stated),-55
Cc1ccc(C2(O)CCN(C(=O)c3ccccc3-n3cncn3)CC2)nc1,-9
Cc1cccc(COC[C@]23CCC[C@@H]2CN(C(=O)c2cccs2)C3)n1,10
O=C(Oc1ccc(Cl)c2cccnc12)c1cccnc1,-68
COc1cccc(-c2nc3c(s2)CN(C(=O)Nc2ccccc2C)CC3)c1,25
Cc1nnc(Sc2nc(Sc3nnc(C)s3)nc(N3CCCCC3)n2)s1,-84*
Cc1ccc2nc(-c3ccc(-c4ccccc4)s3)cn2c1,80
CCN(CC)CCOc1ccc(/C(=C(\Cl)c2ccccc2)c2ccccc2)cc1,-80*
CN(Cc1cccc(O)c1)C(=O)C1CC2(CCNCC2)CN1 (configuration not stated),-52
Cc1onc(-c2ccccc2)c1C(=O)Oc1ccccc1N1CCOCC1,-18
O=c1[nH]ccc2c1c(=O)[nH]c1ccccc12,-100*
Cc1cnc(CNC(=O)c2nc(-c3cn(Cc4ccccc4)cn3)n3ccccc23)cn1,-40
COc1ccc(-n2c(=O)c(C(=O)NCc3ccco3)c(O)c3cccnc32)cc1,-10
CCOC(=O)c1c(N)nc(SC)n1-c1ccccc1OC,-16
SMILES,Tgondii IFNg
CCCNC(=O)Nc1ccc2c(c1)OC[C@H](C)N(C(=O)C1CCOCC1)C[C@@H](C)[C@@H](OC)CN(C)C2=O,-1
CCCS(=O)(=O)N1C[C@@H]2COC[C@@]2(CN2CCOCC2)C1,7
COc1cccc(-c2ccc3c(c2)O[C@@H](CN(C)Cc2cccnc2)[C@@H](C)CN([C@H](C)CO)S3(=O)=O)c1,30
Cc1nnsc1C(=O)OCc1cc(F)cc(F)c1,-77*
Cc1c(C(=O)N2CCC(C)CC2)oc2ccc3c(c12)C(O)CC1(CCCCC1)O3 (configuration not stated),-100*
COc1ccc2c(c1)c(CN(C)Cc1n[nH]c3c1CCCC3)cn2C(C)C,17
O=C(NCc1cccc(Cl)c1)c1c(O)c2cccnc2n(-c2ccccc2)c1=O,-83*
Cc1ccc2c(c1)NC1(CCN(S(=O)(=O)c3ccc(NC(=O)CC(C)C)cc3)CC1)c1cccn1-2,26
Cc1sc2ncnc(Oc3ccc(OCc4ccccc4)cc3)c2c1C,-101*
O=C(Nc1ccccc1)Nc1nc(=O)c2ccccc2s1,143
COc1ccc(NC(=O)Nc2ccc(-c3nc(-c4cc(C)ccc4C)co3)cc2)c(OC)c1,-17
CC(=O)Nc1ccc(S(=O)(=O)Nc2ccc3c(c2)CCC(=O)N3C)cc1,35
CC(=O)N1CC2(CCN(C(=O)c3cnc4ccccc4n3)CC2)CC1C(=O)O (configuration not stated),5
O=C(Nc1cccc(Cl)c1)N1C[C@H]2[C@@H](c3ccccc31)[C@H](CO)N2Cc1cccnc1,-5
COc1ccc(S(=O)(=O)NCCc2sc(-c3ccc(OC)c(OC)c3)nc2C)cc1C,185
COc1ccc(-c2ncnc3c(C)csc23)c(OC)c1,-56
CN(Cc1ccoc1)c1ccc(-c2nccn2C)nn1,67
O=C1Cc2c([nH]c3ccc(Br)cc23)-c2ccccc2N1,3
O=c1c2c([nH]c3ccc(Br)cc13)CCCC2,-94*
COc1cccc(C(=O)NCCc2csc(-c3cccc(C)c3)n2)c1,366
COC(=O)c1ccc(-c2nc(CN3CCN(Cc4ccc(OC)cc4)C(=O)C3)c(C)o2)cc1,6
O=C(NCCc1csc(-c2cccc(F)c2)n1)C(=O)Nc1ccc(F)c(Cl)c1,-39
CCC(CC)n1ncc(C)c1NC(=O)c1cccc2nccnc12,54
COc1ccc(S(=O)(=O)N2CCc3nc(-c4ccccc4)sc3C2)cc1,-20
C[C@@H]1CCCCO[C@H](CN(C)S(=O)(=O)c2ccccc2)[C@H](C)CN([C@@H](C)CO)C(=O)c2cc(NC(=O)Nc3ccc4c(c3)OCO4)ccc2O1,251
SMILES,Tgondii IFNg
COc1ccc(-c2cc(C3CCN(C(C)=O)CC3)ccn2)cc1,74
Fc1ccccc1CSc1nc(Nc2ccc3c(c2)OCO3)c2ccccc2n1,-45
Cc1nn(Cc2nc(-c3ccc(NC(=O)c4ccccc4F)cc3)oc2C)c(C)c1C,-69
Cc1ccc(S(=O)(=O)Cc2nc(-c3ccc(C(=O)NCc4cccnc4)cc3)oc2C)cc1,-113*!
c1ccc(Cn2c3ccccc3c3ccccc32)cc1,-16
Cc1ccc(-c2nc(C(=O)N3CCCC(C)C3)c3n2CCCCC3)cc1 (configuration not stated),-96*
COCC(=O)Nc1cccc(-c2ccc3c(c2)OCO3)c1,38
O=C(COc1ccccc1)N1CCc2c([nH]c3ccccc23)C1c1cccnc1 (configuration not stated),i
C[C@H]1[C@H](C)CC[C@]2(C(=O)O)CC[C@]3(C)C(=CCC4[C@@]5(C)C[C@@H](O)[C@H](O)[C@@](C)(CO)C5CC[C@]43C)[C@H]12 (some centres not stated),23
CC(=O)Nc1ccc(CN2CCC(n3nc(C)cc3C)C2)cc1 (configuration not stated),1
Cc1c(C2CCN(CCc3ccccc3)CC2)noc1-c1ccc(Cl)cc1,-76*!
CCCOc1ccc(-c2noc(-c3c(O)c4ccc(F)cc4[nH]c3=O)n2)cc1,-39
O=C(CN1CCN(S(=O)(=O)N2CCCC2)CC1)NCC1COc2ccccc2O1 (configuration not stated),7
O=C(NCCc1csc(-c2ccc(Cl)cc2)n1)C(=O)Nc1ccc2c(c1)OCO2,-50
COc1ccc(C2CCN(C(=O)Cc3ccc4c(c3)OCO4)CC2)cc1,-1
COc1ccc(CCNC(=O)C2CCCN2C(=O)Nc2ccc(C)cc2)cc1OC (configuration not stated),23
CCOC(=O)c1cn[nH]c1NC(=S)Nc1cccc(C(F)(F)F)c1,-34
O=C(CN1C(=O)CCc2cc(S(=O)(=O)N3CCOCC3)ccc21)NC1CCCCCCC1,0
Cc1ccc(-c2cc(C(F)(F)F)nn2-c2nc(-c3ccccc3)cs2)cc1,-42
Cn1c(=O)c2c(ncn2Cc2ccccc2Cl)n(C)c1=O,-1
CC(C)(C)c1[nH]ncc1CN[C@@H]1C2CCCC2[C@H]1c1ccccc1 (some centres not stated),-64
